From PubChem
Sampled rows, rich in hits. Any-hit rate of the full collection: about 12%.
WT yeast gro inh: growth inhibition of WT yeast, mitochondrial fusion screen; mitochondrial fusion phenotypic screen, WT strain; inhibition, % at 10 µM; actives 2.1% (n = 190,000); in the data active = inhibition above about 58%; tested in S. cerevisiae
Arbovirus inh: arbovirus infection inhibition. arbovirus infection cell-based antiviral screen. inhibition, % at 10 µM. actives 0.37% (n = 200,000); in the data active = inhibition above about 30%
CHOP inhibitor: CHOP inhibition in unfolded protein response. CHO-K1 CHOP-promoter luciferase, tunicamycin-induced, 15-18 h. inhibition, % at 10 µM. actives 3.8% (n = 220,000). AID 2732;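 active = compounds that reduced the stress-induced luciferase reporter signal by more than about 70% of percent inhibition, limit read from the data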
L major viab: Leishmania major promastigote growth inhibition; Leishmania major promastigotes, resazurin fluorescence viability; inhibition, % at 10 µM; actives 9% (n = 200,000); AID 1063; in the data active = inhibition above about 50%;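 note: promastigotes grown with compound for 44 hours at 28 °C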
CHOP inh conf: confirmation of CHOP induction inhibitors | shares compounds with CHOP inhibitor | CHO-CHOP promoter luciferase reporter, tunicamycin-induced, luminescence | inhibition, % at 10 µM | actives 45% (n = 2,100) | AID 504437;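 active = mean of three repeat readings of reporter signal inhibition above a set limit, cut at about 70% in these data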
A number is an active result; . = inactive; / = no result shown.

SMILES	WT yeast gro inh	Arbovirus inh	CHOP inhibitor	L major viab	CHOP inh conf
CC(C)c1ccccc1NC(=O)COc1ccc(C(=O)NCCc2ccccc2)cc1	.	.	107	71	.
NS(=O)(=O)c1ccc(CCNC(=O)CCCCCn2c(=S)[nH]c3ccc(Br)cc3c2=O)cc1	.	.	.	.	/
O=C(CC1S/C(=N/N=C/c2cccs2)NC1=O)Nc1ccc(Cl)c(Cl)c1 (centres undefined)	.	.	104	.	.
Cc1sc(NC(=O)c2ccccc2)c(C(c2ccc(Cl)cc2)N2CCN(CCO)CC2)c1C (centres undefined)	90.7	.	104.2	94.9	.
Cc1ccc(-c2nnc(SCC(=O)Nc3ccc(S(=O)(=O)N4CCCCCC4)cc3)o2)cc1	.	.	101	.	.
COc1ccc(/C=C2/SC(=S)N(CCCC(=O)Nc3ccc(O)cc3)C2=O)cc1	/	/	99	/	118
O=C1Nc2ccccc2/C1=C/C(=O)c1cccs1	/	.	104.4	100.3	.
Cc1ccc(C(=O)NC(NC(=O)c2ccc(C)cc2)c2cccc([N+](=O)[O-])c2)cc1	.	.	.	.	/
CCOc1cc(C(=O)NC(=S)Nc2ccc(Cl)c(C(=O)O)c2)cc(OCC)c1OCC	/	/	.	/	/
O=C(Nc1ccccc1C(F)(F)F)c1cc(-c2cccc(O)c2)on1	.	.	96.8	.	.
COc1cccc(CNC(=O)CCC2CCCN(Cc3ccc4c(c3)CCO4)C2)c1 (centres undefined)	/	/	.	/	/
CNS(=O)(=O)c1c(C)cc(C)c(N(C)S(=O)(=O)c2ccccc2)c1C	.	.	.	.	/
CC(C)(C)c1cc(-c2nc(N)nc(N)n2)cc(C(C)(C)C)c1	.	.	103	.	.
Cc1ccc(-c2nc3cc(N)ccc3o2)cc1	.	.	102	.	.
FC(F)(F)c1ccc(/C=N/NC(=S)NC2CCCCC2)cc1	.	.	106	.	108
CCOc1cc(S(=O)(=O)Nc2ccccc2CC)ccc1Cl	69	.	102	.	77
CC(C)Sc1nc2[nH]ncc2c(=O)[nH]1	.	.	.	.	/
O=c1[nH]snc1N1CCOCC1	.	.	.	.	/
Cn1cc([N+](=O)[O-])c(C(=O)Nc2cc(Oc3ccccc3)cc([N+](=O)[O-])c2)n1	.	.	.	.	/
COc1ccc(NC(=O)/C(Cl)=C(/Cl)S(=O)Cc2ccc(Cl)cc2)cn1 (centres undefined)	.	.	107.2	100.4	140.2
CSc1ccc(/C=N/n2c(Cc3ccc(Br)cc3)n[nH]c2=S)cc1	71	.	101	.	.
CC1CCC2C(=O)N(c3ccccc3OC(=O)c3ccccc3F)C(=O)C2C1 (centres undefined)	.	.	.	.	/
COC(=O)c1cc([N+](=O)[O-])c(-n2cncn2)c([N+](=O)[O-])c1	.	.	110	.	.
O=C(c1cc(Cl)nc2ccccc12)N1CCc2ccccc2C1	.	.	.	.	/
CN1CCN(CCCNC(=O)CCCOc2cc(=O)n(C)c3ccccc23)CC1	.	.	.	.	/
SMILES	WT yeast gro inh	Arbovirus inh	CHOP inhibitor	L major viab	CHOP inh conf
N#Cc1nccnc1S(=O)(=O)c1cccs1	/	/	107.1	/	104.6
O=Cc1s/c(=N\S(=O)(=O)c2ccccc2)n(CCCCl)c1Cl	.	.	107	.	112
CCCN(CCC)C(=O)C[n+]1cccc(/C=N/O)c1	.	.	.	.	/
O=C(Cc1csc(Nc2nc(=S)[nH]c3ccccc23)n1)N1CCN(c2cccc(C(F)(F)F)c2)CC1	.	.	107	.	.
COc1ccc2sc3c(=O)[nH]c4ccccc4c3c2c1	.	.	97.2	.	.
COc1ccc(/C=C/c2cc(C(F)(F)F)on2)cc1	/	/	.	/	/
CCOc1ccc2nc(-c3ccccc3)nc(SCC(=O)Nc3ncc(C)s3)c2c1	.	.	98	.	.
CC(=O)O[C@H]1C[C@@]2(C)[C@@H](C[C@@H](O)[C@H]3[C@@]4(C)CC[C@@H](O)[C@@H](C)C4CC[C@@]32C)/C1=C(\CCC=C(C)C)C(=O)O (some centres undefined)	.	.	.	.	/
COc1ccccc1NS(=O)(=O)c1cc(NC(=O)c2cccs2)ccc1N1CCCCC1	.	.	.	.	/
CCOc1ccc2nc(NC3=NC(c4ccc(OC)cc4)CC(=O)N3)nc(C)c2c1 (centres undefined)	.	.	106.1	.	.
COC(=O)C1(CCSC)NC(c2ccc(O)c(OC)c2)C2C(=O)N(c3ccc(C)cc3)C(=O)C21 (centres undefined)	.	.	.	.	/
Cc1[nH]nc(N=CC2=C(O)CC(c3ccco3)CC2=O)c1-c1ccc(Cl)cc1 (centres undefined)	.	.	105	.	80
COc1cc(C(=O)OCCNC(=O)c2ccncc2)cc(OC)c1OC	.	.	.	.	/
COCCOC(=O)C1=C(N)OC2=C(C(=O)CC(C)(C)C2)C1c1ccncc1 (centres undefined)	.	.	.	.	/
COc1ccc(C2C=C(c3ccccc3)Nc3ncnn32)cc1 (centres undefined)	.	.	.	.	/
O=S(=O)(NCc1cc(-c2ccc(Cl)cc2)no1)c1ccc(Cl)cc1	.	.	102	.	.
CCOC(=O)c1c(C)[nH]c(C(=O)OC/C(O)=C(\C#N)c2nc3ccccc3[nH]2)c1C	.	.	100.1	.	.
COc1ccc2c(Cl)c(C(=O)N/N=C/c3ccc4c(c3)OCO4)sc2c1	.	.	107.3	96.8	.
O=C(Nc1ccc(OC(F)F)c(Cl)c1)Nc1ccc2c(c1)OCO2	.	.	106	.	.
Cc1ccc(-c2nc3cc(NS(=O)(=O)c4ccc(C)cc4)ccc3o2)cc1	73	.	105	.	80
FC(F)(F)c1cccc(NC(=S)N2CCN(c3cccc(C(F)(F)F)c3)CC2)c1	.	.	107	.	116
O=C1CS/C(=N/N=C/c2cccs2)N1Cc1ccc(F)cc1	/	/	.	/	/
O=C(CN1C(=O)C2CC=CCC2C1=O)Nc1ccc(S(=O)(=O)N2CCOCC2)cc1 (centres undefined)	.	.	.	.	/
CCCCCCCCCC(=O)NC(CN1CCOCC1)[C@H](O)c1ccccc1 (some centres undefined)	/	/	.	/	/
COc1ccc2c(c1OC)C(=O)N1N=C(c3ccc(O)cc3)CC21 (centres undefined)	.	.	.	.	/
SMILES	WT yeast gro inh	Arbovirus inh	CHOP inhibitor	L major viab	CHOP inh conf
COc1c(O)ccc(C2NC(=O)NC(C)=C2C(=O)Nc2ccccc2C)c1[N+](=O)[O-] (centres undefined)	.	.	.	.	/
COc1cc2[nH]c3c(N4CCC(C(N)=O)CC4)ncnc3c2cc1OC	.	.	.	.	/
CCOc1ccc(C2=C/C(=C/c3cccnc3)C(=O)O2)cc1	.	.	103	.	91
CC1CN(S(=O)(=O)c2ccc(C(=O)Nc3nc(-c4cc5ccccc5o4)cs3)cc2)CC(C)O1 (centres undefined)	.	.	106.6	.	72.8
COc1ccc(N(CC(=O)NCCSCc2ccco2)S(=O)(=O)c2ccccc2)cc1	.	.	.	.	/
CNc1nc(-c2ccccc2)[n+](-c2ccc(C)cc2)s1	.	.	97	.	.
COc1ccc2c(c1)[nH]c(=O)c1sc3ccccc3c12	.	.	108.4	.	.
COc1cccc(/C=N/N=C(\N)c2nonc2N)c1O	.	.	.	.	/
Cc1ccc(Nc2cc(C)c3c(O)cccc3n2)cc1C	/	/	.	/	/
CN1CCN(C2Cc3ccccc3Sc3ccc(Cl)cc32)CC1 (centres undefined)	/	/	.	/	/
